# PubChem BioAssay
# Active and inactive are the calls of the source.
# Tests used:
# [1] = test system: Plasmodium falciparum Sir2 (PF13_0152, Sir2A); assay: pfSir2 binders on small-molecule microarrays, primary screen, biochemical, small-molecule microarray, 635 nm fluorescence (AID 1098); conditions: small-molecule microarray binding, fluorescence 635 nm; higher = more signal;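 also: score merges spot fluorescence intensity with its signal-to-noise ratio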
# [2] = small-molecule microarray binders of probe aDKK1, primary screen, biochemical, biotinylated probe, 635/667 nm fluorescence (AID 1099); conditions: higher = more signal;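 also: score merges 667nm spot fluorescence with signal to noise across triplicate slides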
# [3] = small-molecule microarray binders of probe aCHRDL2, primary screen, biochemical, biotinylated probe, 635/667 nm fluorescence (AID 1100); conditions: higher = more signal
# [4] = splicing luciferase reporter signal modulators, primary screen, spliceosome inhibition project, cell-based, HEK293, splice +/- reporter (AID 1101); conditions: luminescence, 24 h, higher = more signal, called active from +8 up or from −8 down;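 also: HEK293 cells carrying a splicing-competent luciferase reporter gene; test concentration not given here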
# [5] = molecular target: Fibroblast growth factor 10 (Homo sapiens) (UniProt O15520); assay: FGF10 binders on small-molecule microarrays, primary screen, biochemical, small-molecule microarray, 635 nm fluorescence (AID 1102); conditions: FGF10 binding, fluorescence 635 nm, higher = more signal
# Sequence of Fibroblast growth factor 10 (Homo sapiens) (O15520 whole entry, looked up): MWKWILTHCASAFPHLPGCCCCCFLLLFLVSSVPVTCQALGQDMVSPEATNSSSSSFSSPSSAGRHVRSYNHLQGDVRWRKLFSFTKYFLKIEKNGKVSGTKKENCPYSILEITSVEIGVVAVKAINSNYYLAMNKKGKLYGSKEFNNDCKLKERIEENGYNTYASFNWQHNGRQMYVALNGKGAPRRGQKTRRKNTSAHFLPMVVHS
# [6] = test system: glycogen synthase kinase-3 (GSK3A per assay name; protocol says GSK3B); assay: GSK3 binders on small-molecule microarrays, primary screen, biochemical, small-molecule microarray, 635 nm fluorescence, GSK3A (AID 1103); conditions: small-molecule microarray binding, fluorescence 635 nm; higher = more signal; also: the record names both GSK3A and GSK3B
# [7] = molecular target: Epidermal growth factor receptor (Homo sapiens) (UniProt P00533); assay: EGFR binders on small-molecule microarrays, primary screen, biochemical, small-molecule microarray, 635 nm fluorescence (AID 1104); conditions: EGFR binding, higher = more signal;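 also: score merges 667 nm emission intensity with spot signal to noise over triplicate slides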
# Sequence of Epidermal growth factor receptor (Homo sapiens) (P00533 whole entry, looked up): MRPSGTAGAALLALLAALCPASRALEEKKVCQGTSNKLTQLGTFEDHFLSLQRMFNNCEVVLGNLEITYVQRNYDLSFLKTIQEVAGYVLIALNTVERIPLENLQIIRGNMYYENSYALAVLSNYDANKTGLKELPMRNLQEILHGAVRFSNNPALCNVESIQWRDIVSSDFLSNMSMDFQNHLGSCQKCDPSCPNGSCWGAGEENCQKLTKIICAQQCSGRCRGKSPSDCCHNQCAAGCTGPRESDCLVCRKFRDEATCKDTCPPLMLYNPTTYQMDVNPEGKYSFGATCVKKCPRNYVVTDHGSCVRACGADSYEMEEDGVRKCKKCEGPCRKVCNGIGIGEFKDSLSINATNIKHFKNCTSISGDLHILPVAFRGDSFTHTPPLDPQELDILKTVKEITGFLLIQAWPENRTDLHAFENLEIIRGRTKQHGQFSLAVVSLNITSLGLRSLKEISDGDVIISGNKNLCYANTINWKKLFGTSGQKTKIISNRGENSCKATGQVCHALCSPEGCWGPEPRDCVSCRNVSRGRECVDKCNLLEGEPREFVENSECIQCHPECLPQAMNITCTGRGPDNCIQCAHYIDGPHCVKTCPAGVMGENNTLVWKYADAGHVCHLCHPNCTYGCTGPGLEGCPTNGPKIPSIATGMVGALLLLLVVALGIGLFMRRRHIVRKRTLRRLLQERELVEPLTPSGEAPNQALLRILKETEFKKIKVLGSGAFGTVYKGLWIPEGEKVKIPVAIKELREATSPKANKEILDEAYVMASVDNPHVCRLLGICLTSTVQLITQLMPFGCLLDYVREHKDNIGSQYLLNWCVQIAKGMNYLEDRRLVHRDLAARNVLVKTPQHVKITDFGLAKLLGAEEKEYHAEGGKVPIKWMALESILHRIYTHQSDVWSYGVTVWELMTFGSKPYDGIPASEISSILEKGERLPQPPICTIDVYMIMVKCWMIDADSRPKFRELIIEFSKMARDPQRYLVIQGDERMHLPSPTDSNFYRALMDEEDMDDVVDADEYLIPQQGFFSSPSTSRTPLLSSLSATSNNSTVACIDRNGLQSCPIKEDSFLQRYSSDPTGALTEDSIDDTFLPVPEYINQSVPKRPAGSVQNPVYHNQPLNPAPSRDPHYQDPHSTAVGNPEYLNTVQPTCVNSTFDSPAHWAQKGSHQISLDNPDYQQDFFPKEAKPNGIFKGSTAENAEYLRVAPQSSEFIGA
# [8] = molecular target: Follistatin-related protein 3 (Homo sapiens) (UniProt O95633); assay: FSTL3 binders on small-molecule microarrays, primary screen, biochemical, small-molecule microarray, 635 nm fluorescence (AID 1105); conditions: FSTL3 binding, higher = more signal;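 also: score merges emission near 667 nm and signal to noise per printed spot across three slides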
# Sequence of Follistatin-related protein 3 (Homo sapiens) (O95633 whole entry, looked up): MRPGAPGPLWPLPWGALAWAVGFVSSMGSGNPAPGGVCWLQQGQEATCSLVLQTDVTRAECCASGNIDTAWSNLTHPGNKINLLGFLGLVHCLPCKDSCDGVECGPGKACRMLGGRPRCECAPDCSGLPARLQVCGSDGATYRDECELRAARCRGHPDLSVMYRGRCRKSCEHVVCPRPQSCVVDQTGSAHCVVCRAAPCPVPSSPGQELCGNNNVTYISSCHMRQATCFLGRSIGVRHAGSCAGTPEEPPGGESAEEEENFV
# [9] = molecular target: Dickkopf-related protein 1 (Homo sapiens) (UniProt O94907); assay: DKK1 binders on small-molecule microarrays, primary screen, biochemical, small-molecule microarray, 635 nm fluorescence scan (AID 1106); conditions: DKK1 binding, higher = more signal;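 also: score merges emission near 667 nm with signal to noise over three replicate slides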
# Sequence of Dickkopf-related protein 1 (Homo sapiens) (O94907 whole entry, looked up): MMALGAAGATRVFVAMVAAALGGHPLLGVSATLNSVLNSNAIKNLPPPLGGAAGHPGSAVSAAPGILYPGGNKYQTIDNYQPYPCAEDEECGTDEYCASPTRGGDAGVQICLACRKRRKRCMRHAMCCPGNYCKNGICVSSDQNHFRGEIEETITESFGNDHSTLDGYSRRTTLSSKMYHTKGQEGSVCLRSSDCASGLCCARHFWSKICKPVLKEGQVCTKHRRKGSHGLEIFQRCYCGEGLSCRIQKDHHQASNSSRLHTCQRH
# [10] = test system: Inhibin beta A chain (activin A); assay: INHBA (activin A) binders on microarrays, primary screen, biochemical, small-molecule microarray, 635 nm fluorescence scan (AID 1107); conditions: small-molecule microarray binding, higher = more signal;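 also: mouse activin A protein probed at 4.33 µg/mL on printed slides; score merges bound-protein fluorescence near 667 nm with spot signal-to-noise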
# [11] = test system: Human papillomavirus type 1a protein E7 (residues 44-93); assay: HPV1a E7 fragment binders on microarrays, primary screen, biochemical, small-molecule microarray, residues 44-93, 635 nm fluorescence (AID 1108); conditions: small-molecule microarray binding, fluorescence 635 nm; higher = more signal;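 also: E7 fragment applied at 1 µg/mL in TBST for 1 h at 4 C; score combines spot fluorescence with its signal to noise ratio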
# [12] = modulators of HCV replicon luciferase signal, primary screen, HCV replication inhibitor project, Huh7 cells, luciferase reporter (AID 1109); conditions: 48 h, higher = more signal;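 also: huh7 hepatoma cells harbouring a luciferase neomycin HCV replicon reporter; luciferase luminescence as measure of HCV replicon replication; test concentration not given here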
# [13] = molecular target: Left-right determination factor 2 (Homo sapiens) (UniProt O00292); assay: LEFTY2 binders on small-molecule microarrays, primary screen, biochemical, small-molecule microarray, 635 nm fluorescence scan (AID 1110); conditions: LEFTY2 binding, higher = more signal
# Sequence of Left-right determination factor 2 (Homo sapiens) (O00292 whole entry, looked up): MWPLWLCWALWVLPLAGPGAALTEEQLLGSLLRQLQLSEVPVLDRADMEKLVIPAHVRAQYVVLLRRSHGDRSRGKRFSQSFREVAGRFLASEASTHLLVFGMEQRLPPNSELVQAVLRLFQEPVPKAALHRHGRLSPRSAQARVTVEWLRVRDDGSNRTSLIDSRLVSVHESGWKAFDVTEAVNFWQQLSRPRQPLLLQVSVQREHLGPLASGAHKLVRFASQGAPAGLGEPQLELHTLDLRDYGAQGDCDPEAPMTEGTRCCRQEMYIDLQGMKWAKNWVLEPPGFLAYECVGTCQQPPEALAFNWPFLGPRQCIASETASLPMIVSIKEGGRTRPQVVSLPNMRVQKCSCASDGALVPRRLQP
# [14] = molecular target: Calmodulin-1 (Homo sapiens) (UniProt P0DP23); assay: CALM1 binders on microarrays, EGTA buffer, profiling panel, biochemical, small-molecule microarray, Cy5-labelled CALM1 (AID 1111); conditions: Cy5-CALM1 binding fluorescence, higher = more signal;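 also: labelled calmodulin applied in Tris saline Tween buffer holding calcium plus EGTA and DTT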
# [15] = molecular target: Calmodulin-1 (Homo sapiens) (UniProt P0DP23); assay: calcium-bound CALM1 binders on microarrays, profiling panel, artefact control for SMM control-protein annotation, biochemical, small-molecule microarray, Cy5-labelled CALM1, plus calcium (AID 1112); conditions: Cy5-CALM1 binding fluorescence, higher = more signal;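 also: score merges spot fluorescence with signal to noise from triplicate slides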
# [16] = small-molecule microarray binders of probe aWnt5a, primary screen, biochemical, biotinylated probe, 635/667 nm fluorescence (AID 1113); conditions: higher = more signal;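 also: score merges 667 nm fluorescence intensity with signal-to-noise per printed feature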
# [17] = small-molecule microarray binders of probe aShh, primary screen, biochemical, biotinylated probe, 635/667 nm fluorescence (AID 1114); conditions: higher = more signal;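 also: probe is biotin-labelled aShh protein from a stem cell growth factor screen; measures binding of labelled protein to compounds printed on the slide; score merges feature fluorescence at 667 nm with signal-to-noise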
# [18] = small-molecule microarray binders of probe aNog, primary screen, biochemical, biotinylated probe, 635/667 nm fluorescence (AID 1115); conditions: higher = more signal;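 also: probe is biotinylated aNog protein used at 0.15 µg/mL for 1 h at 4 C; z-score combines 667 nm fluorescence of each spot with its signal to noise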
# [19] = molecular target: Torsin-1A-interacting protein 1 (Homo sapiens) (UniProt Q5JTV8); assay: LAP1 binders from COS7 cell lysate, primary screen, small-molecule microarray, 635/667 nm fluorescence (AID 1116); conditions: COS7-hLAP1 lysate binding, 635 nm fluorescence, higher = more signal
# Sequence of Torsin-1A-interacting protein 1 (Homo sapiens) (Q5JTV8 whole entry, looked up): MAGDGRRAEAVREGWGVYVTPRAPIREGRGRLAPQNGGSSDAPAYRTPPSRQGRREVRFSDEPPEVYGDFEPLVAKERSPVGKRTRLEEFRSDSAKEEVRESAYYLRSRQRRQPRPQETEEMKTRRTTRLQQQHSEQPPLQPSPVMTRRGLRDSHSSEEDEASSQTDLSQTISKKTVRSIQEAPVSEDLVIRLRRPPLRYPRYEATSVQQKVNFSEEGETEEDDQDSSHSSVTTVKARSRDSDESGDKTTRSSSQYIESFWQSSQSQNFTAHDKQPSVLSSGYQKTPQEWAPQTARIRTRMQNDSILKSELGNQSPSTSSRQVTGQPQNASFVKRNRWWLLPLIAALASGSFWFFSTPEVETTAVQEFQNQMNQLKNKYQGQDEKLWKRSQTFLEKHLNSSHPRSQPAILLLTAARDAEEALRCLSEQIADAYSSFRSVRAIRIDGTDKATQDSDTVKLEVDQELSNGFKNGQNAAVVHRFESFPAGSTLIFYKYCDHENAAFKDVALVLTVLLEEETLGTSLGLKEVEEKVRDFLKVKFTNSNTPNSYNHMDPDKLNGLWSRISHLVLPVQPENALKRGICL
# [20] = molecular target: Alpha-bungarotoxin (Bungarus multicinctus) (UniProt P60615); assay: alpha-bungarotoxin binders on microarray, profiling panel, artefact control for SMM control protein annotation, biochemical, small-molecule microarray, Alexa647 label, 635/667 nm fluorescence (AID 1117); conditions: alpha-BTX-A647 binding fluorescence, higher = more signal
# Sequence of Alpha-bungarotoxin (Bungarus multicinctus) (P60615 whole entry, looked up): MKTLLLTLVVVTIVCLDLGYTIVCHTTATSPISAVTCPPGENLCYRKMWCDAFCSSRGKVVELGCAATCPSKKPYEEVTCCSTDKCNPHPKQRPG
SMILES,composite z-score [1],composite z-score [2],composite z-score [3],z-score [4],composite z-score [5],composite z-score [6],composite z-score [7],composite z-score [8],composite z-score [9],composite z-score [10],composite z-score [11],z-score [12],composite z-score [13],composite z-score [14],composite z-score [15],composite z-score [16],composite z-score [17],composite z-score [18],composite z-score [19],composite z-score [20]
Cc1ccc(S[C@]2(C(=O)NCC(C)C)CC(=O)N(Cc3ccccc3)[C@@H]2c2ccc(CO)cc2I)cc1,1.52,0.0143,0.388,-0.531 (inactive),0.417,0.441,0.287,0.75,0.149,0.975,1.29,-2.6,0.118,0.425,0.473,-0.063,-0.196,-0.67,0.0825,0.545
COc1cc2c(cc1O)C(C)N(Cc1cccc(OC(F)(F)F)c1)CC2 (stereo not given),1.7,0.0376,0.23,-0.0689 (inactive),1.24,0.219,-0.425,0.514,0.188,0.902,1.37,-0.815,-0.442,0.854,0.938,-0.0445,0.0326,0.582,1.67,0.514
COC(=O)[C@@]1(Cc2ccccc2)N=C(c2ccc(OCCCO)cc2)O[C@H]1c1ccccc1N=[N+]=[N-],1.38,0.0861,0.657,-0.384 (inactive),0.883,0.887,-0.003,0.848,0.425,1.23,1.33,-0.749,0.241,-0.203,-1.07,-0.0405,0.297,0.781,2.83,0.778
COc1cc2c(cc1OC)CN(C(=O)[C@@H]1[C@H]3C(=O)O[C@H](c4ccccc4)[C@H](c4ccccc4)N3[C@H](c3ccccc3OCCO)[C@@]13C(=O)Nc1ccc(C#CCNC(N)=O)cc13)CC2,1.58,0.0627,0.281,0.095 (inactive),0.518,1.08,0.245,0.445,0.208,0.922,0.644,-1.01,0.17,1.36,0.478,0.0744,0.155,1.12,1.29,1.9
CCCC[C@H]1OB(O)C[C@H]2C1=C(C)C[C@H]1C(=O)N(Cc3ccccc3)C(=O)[C@H]12,0.148,-0.109,-0.665,0.0984 (inactive),1.13,0.507,0.244,1.25,0.999,0.181,0.152,0.885,0.369,0.229,-0.326,0.0017,-0.0396,-0.351,-0.254,-0.277
